Several values for one entry are separate records, joined by “and”; a condition that tells them apart may be missing. Equal values may be shown once. Compounds without any hit were thinned out: in the full panel of roughly 83,000, 20% have a hit.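 Negative percent growth values reflect cell death: -40 means 40% of the cells present at the start died, and -100 means all died.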 Activity calls are given as the source filed them. How the source made its calls: active means growth percent below 10; inactive means the rest.
Columns and labels:
Assay in all cases: NCI-60 one-dose screen, 48 h (100 = growth as untreated, 0 = no growth, -100 = all killed)
Details in all cases: 10 µM unless noted
SR leukemia = test system: SR leukemia
RPMI-8226 leukemia = test system: RPMI-8226 leukemia
OVCAR-8 ovarian = test system: OVCAR-8 ovarian
OVCAR-5 ovarian = test system: OVCAR-5 ovarian
SK-OV-3 ovarian = test system: SK-OV-3 ovarian
IGROV1 ovarian = test system: IGROV1 ovarian
OVCAR-3 ovarian = test system: OVCAR-3 ovarian
HS 578T breast = test system: HS 578T breast
NCI/ADR-RES ovarian = test system: NCI/ADR-RES ovarian
OVCAR-4 ovarian = test system: OVCAR-4 ovarian

Measured: growth

Cc1cccc(Cc2cnc(NC(=O)CCCOc3ccc(Cl)cc3)s2)c1
inactive: SR leukemia 18.4% | RPMI-8226 leukemia 22.9% | OVCAR-8 ovarian 37.6% | OVCAR-5 ovarian 36.2% | SK-OV-3 ovarian 36.4% | IGROV1 ovarian 39.1% | HS 578T breast 21.4% | NCI/ADR-RES ovarian 32.3%
active: OVCAR-3 ovarian 7.26%

N#Cc1ccccc1OCC(=O)Nc1nc2c(s1)COc1ccccc1-2
inactive: RPMI-8226 leukemia 96.8% | OVCAR-8 ovarian 106% | OVCAR-5 ovarian 85.4% | OVCAR-4 ovarian 99.1% | SK-OV-3 ovarian 94.7% | OVCAR-3 ovarian 110% | NCI/ADR-RES ovarian 104%
active: SR leukemia -19.5%

Clc1ccc2c(c1)N(c1ncnc3ccc(-c4cnc5[nH]ccc5c4)cc13)CC2
active: SR leukemia 1.86% | IGROV1 ovarian -24% | HS 578T breast 1.12%
inactive: RPMI-8226 leukemia 26% | OVCAR-8 ovarian 27.9% | OVCAR-5 ovarian 39.1% | SK-OV-3 ovarian 28.3% | OVCAR-3 ovarian 21.5% | NCI/ADR-RES ovarian 33.3%

O=C1C(Nc2ccc(Cl)cc2)=C(I)C(=O)c2ncccc21
inactive: OVCAR-5 ovarian 60.4% | SK-OV-3 ovarian 83.3% | HS 578T breast 39.9%
active: SR leukemia 4.45% | RPMI-8226 leukemia -2.24% | OVCAR-8 ovarian -65.1% | IGROV1 ovarian -76.2% | OVCAR-3 ovarian -88.3% | NCI/ADR-RES ovarian -0.0242%

CCOC(=O)CCCn1c(-c2ccccc2)cc(-c2ccccc2)c(C#N)c1=O
inactive: SR leukemia 63.7% | RPMI-8226 leukemia 87.2% | OVCAR-8 ovarian 85.6% | OVCAR-5 ovarian 99.5% | SK-OV-3 ovarian 100% | IGROV1 ovarian 77.2% | OVCAR-3 ovarian 103% | HS 578T breast 67.8% | NCI/ADR-RES ovarian 72%

Nc1n[nH]c2cccc(C#Cc3cccc(C(=O)Nc4ccc(CN5CCOCC5)c(C(F)(F)F)c4)c3)c12
inactive: SR leukemia 36.1% | RPMI-8226 leukemia 16.4% | OVCAR-8 ovarian 12.5% | OVCAR-5 ovarian 41.2% | SK-OV-3 ovarian 88.8% | IGROV1 ovarian 18.6% | OVCAR-3 ovarian 60.5% | HS 578T breast 29.5% | NCI/ADR-RES ovarian 18.4%

CCOC(=O)c1nc2c3ccccc3cnn2c1C(=O)c1ccc(OC)cc1
inactive: SR leukemia 90.6% | RPMI-8226 leukemia 95.6% | OVCAR-8 ovarian 98.2% | OVCAR-5 ovarian 106% | SK-OV-3 ovarian 81.6% | IGROV1 ovarian 105% | OVCAR-3 ovarian 110% | HS 578T breast 101% | NCI/ADR-RES ovarian 94.4%

Nc1ncnc2c1C(c1ccc([N+](=O)[O-])cc1)c1sc3c(F)cccc3c1O2 (stereo not drawn)
inactive: SR leukemia 94.3% | RPMI-8226 leukemia 103% | OVCAR-8 ovarian 102% | OVCAR-5 ovarian 85.9% | SK-OV-3 ovarian 109% | IGROV1 ovarian 85.6% | OVCAR-3 ovarian 110% | HS 578T breast 89.2% | NCI/ADR-RES ovarian 101%

CCCCCCCC/C=C\CCCCCCCCOc1ccccc1CC(=O)NCC[N+]1(C)CCOCC1
inactive: SR leukemia 30% | RPMI-8226 leukemia 77.7% | OVCAR-8 ovarian 78.1% | OVCAR-5 ovarian 42.7% | OVCAR-4 ovarian 102% | SK-OV-3 ovarian 75.3% | OVCAR-3 ovarian 101% | NCI/ADR-RES ovarian 97.9%

CCOc1ccc(C(=O)Cc2ccccc2)cc1
inactive: SR leukemia 93.4% and 92.3% | RPMI-8226 leukemia 106% and 95% | OVCAR-8 ovarian 109% and 106% | OVCAR-5 ovarian 103% and 109% | SK-OV-3 ovarian 121% and 117% | IGROV1 ovarian 116% and 110% | OVCAR-3 ovarian 120% and 125% | HS 578T breast 107% | NCI/ADR-RES ovarian 107% and 104%

COC(=O)/C=C1/SC(N2N=C(c3cccs3)CC2c2ccc(F)cc2)=NC1=O (stereo not drawn)
active: SR leukemia 7.77% | RPMI-8226 leukemia -24.2%
inactive: OVCAR-8 ovarian 44.1% | OVCAR-5 ovarian 79.1% | SK-OV-3 ovarian 89.2% | IGROV1 ovarian 32.3% | OVCAR-3 ovarian 11.5% | HS 578T breast 84.6% | NCI/ADR-RES ovarian 51.9%

C=CCN1C=CC(=O)[C@H](O[Si](C)(C)C(C)(C)C)[C@@H]1/C=C/c1ccccc1
active: SR leukemia -25.6% [100 µM] | RPMI-8226 leukemia -16% [100 µM] | OVCAR-8 ovarian -47.1% [100 µM] | OVCAR-5 ovarian -82.8% [100 µM] | SK-OV-3 ovarian -87.6% [100 µM] | OVCAR-3 ovarian -73.5% [100 µM] | HS 578T breast -24.1% [100 µM] | NCI/ADR-RES ovarian -74.7% [100 µM]

COc1cc(CO)cc2cc3ccccc3nc12
inactive: SR leukemia 96% | RPMI-8226 leukemia 101% | OVCAR-8 ovarian 101% | OVCAR-5 ovarian 106% | SK-OV-3 ovarian 109% | IGROV1 ovarian 106% | OVCAR-3 ovarian 110% | HS 578T breast 108% | NCI/ADR-RES ovarian 111%

COc1ccc(C/C(C)=C(/c2ccc(OCCN3CCCC3)cc2)c2ccc(OC(=O)NCc3ccccc3)cc2)cc1
inactive: RPMI-8226 leukemia 66.7% | OVCAR-8 ovarian 89.4% | OVCAR-5 ovarian 81% | SK-OV-3 ovarian 104% | IGROV1 ovarian 101% | OVCAR-3 ovarian 89.8% | HS 578T breast 81.1% | NCI/ADR-RES ovarian 97.1%
active: SR leukemia -22.6%

O=C1OCC2=C1C(c1cccc([N+](=O)[O-])c1)c1cc3c(cc1N2CCO)CCC3 (stereo not drawn)
active: OVCAR-8 ovarian 5.88% | OVCAR-3 ovarian -1.17% | NCI/ADR-RES ovarian 3.57%
inactive: SR leukemia 15.2% | RPMI-8226 leukemia 17% | OVCAR-5 ovarian 43.5% | SK-OV-3 ovarian 27% | IGROV1 ovarian 25.9% | HS 578T breast 21.9%

COc1cc2ncnc(Nc3ccc(F)c(Cl)c3)c2cc1OCC(=O)N1CCCCC1
inactive: SR leukemia 74.6% | RPMI-8226 leukemia 81.9% | OVCAR-8 ovarian 89.2% | OVCAR-5 ovarian 67% | SK-OV-3 ovarian 21.3% | IGROV1 ovarian 42.8% | OVCAR-3 ovarian 73.2% | HS 578T breast 94.4% | NCI/ADR-RES ovarian 62.1%

COc1ccc(-c2cc(-c3cccnc3)nc3sc4c(Cl)nnnc4c23)cc1OC
active: SR leukemia 6.41%
inactive: RPMI-8226 leukemia 58% | OVCAR-8 ovarian 91.4% | OVCAR-5 ovarian 118% | SK-OV-3 ovarian 109% | IGROV1 ovarian 81.6% | OVCAR-3 ovarian 91.9% | HS 578T breast 89.2% | NCI/ADR-RES ovarian 108%

Cc1ccc(NC(=O)c2sc3nc(C)c(C(=O)c4ccccc4)cc3c2N)cc1
inactive: SR leukemia 45.2% | RPMI-8226 leukemia 90.1% | OVCAR-8 ovarian 94.6% | OVCAR-5 ovarian 97.6% | SK-OV-3 ovarian 45.8% | IGROV1 ovarian 95% | OVCAR-3 ovarian 94.8% | HS 578T breast 75.9% | NCI/ADR-RES ovarian 95.2%

N#Cc1cc(-c2ccnc(Nc3ccc(NC(=O)CCl)cc3)n2)ccc1N1CCCC1
inactive: NCI/ADR-RES ovarian 10.9%
active: SR leukemia 1.78% | RPMI-8226 leukemia -24.3% | OVCAR-8 ovarian 6.56% | OVCAR-5 ovarian -9.19% | OVCAR-4 ovarian -20.8% | SK-OV-3 ovarian -48.6% | OVCAR-3 ovarian -46%

O=C(NNc1ccccc1)c1ccccc1
inactive: SR leukemia 104% | RPMI-8226 leukemia 82.2% and 76.6% | OVCAR-8 ovarian 106% and 73.5% | OVCAR-5 ovarian 77.2% and 68.7% | SK-OV-3 ovarian 95.5% and 103% | OVCAR-3 ovarian 81.4% and 101% | HS 578T breast 90.8% and 99.1% | NCI/ADR-RES ovarian 64.3% and 57.6%

Cc1ccc(C(=O)N(CCCN)[C@@H](c2nc3cc(Cl)ccc3c(=O)n2Cc2ccccc2)C(C)C)cc1
active: SR leukemia -32% | RPMI-8226 leukemia -36.6% | OVCAR-8 ovarian -11.7% | OVCAR-5 ovarian -17.5% | IGROV1 ovarian 8.41% | OVCAR-3 ovarian -13.7% | HS 578T breast -12.8% | NCI/ADR-RES ovarian -30.1%
inactive: SK-OV-3 ovarian 38.6%

COc1c(O)c(O)cc2c3c(oc12)CC(c1ccc2c(c1)OCO2)CC3=O (stereo not drawn)
inactive: SR leukemia 45.2% | RPMI-8226 leukemia 62.5% | OVCAR-8 ovarian 63% | OVCAR-5 ovarian 116% | SK-OV-3 ovarian 90.1% | IGROV1 ovarian 54.5% | OVCAR-3 ovarian 63.8% | HS 578T breast 93.8% | NCI/ADR-RES ovarian 67%

CCN1CCN(CC(=O)Nc2nc3ccc(NCc4ccc(C)cc4)cc3s2)CC1
inactive: RPMI-8226 leukemia 48.8% | OVCAR-8 ovarian 85.9% | OVCAR-5 ovarian 80.5% | SK-OV-3 ovarian 91.5% | IGROV1 ovarian 91.4% | OVCAR-3 ovarian 70.3% | HS 578T breast 84.9% | NCI/ADR-RES ovarian 81.8%
active: SR leukemia 7.22%

Cc1cc(N2CCCCC2)nc(NCc2cc(Nc3ccnc4cc(Cl)ccc34)ccc2F)n1
inactive: SK-OV-3 ovarian 72.6% | IGROV1 ovarian 10.2% | HS 578T breast 14.9%
active: SR leukemia -21.3% | RPMI-8226 leukemia -38.9% | OVCAR-8 ovarian -15% | OVCAR-5 ovarian -42.1% | OVCAR-3 ovarian -79.5% | NCI/ADR-RES ovarian 6.86%

O=C(CCCCCCCCC(=O)N/N=C\c1ccccc1O)N/N=C\c1ccccc1O
inactive: SR leukemia 13.5% | RPMI-8226 leukemia 32.8% | OVCAR-8 ovarian 25.5% | OVCAR-5 ovarian 67.5% | SK-OV-3 ovarian 36.9% | IGROV1 ovarian 29.6% | OVCAR-3 ovarian 39.8% | HS 578T breast 46.8% | NCI/ADR-RES ovarian 14.1%

COc1cc(/C=C2\C(=O)N(CCCCn3c4ccccc4c(=O)c4ccccc43)c3ccccc32)cc(OC)c1O
inactive: SR leukemia 14.7% | RPMI-8226 leukemia 35.2% | OVCAR-5 ovarian 91% | OVCAR-4 ovarian 56.1% | SK-OV-3 ovarian 97.1% | IGROV1 ovarian 52.3% | OVCAR-3 ovarian 31.6% | HS 578T breast 68.8% | NCI/ADR-RES ovarian 48.6%

C#CCOCC1CN(C)C(=O)O1 (stereo not drawn)
inactive: SR leukemia 69.7% | RPMI-8226 leukemia 110% | OVCAR-5 ovarian 126% | OVCAR-4 ovarian 116% | SK-OV-3 ovarian 133% | IGROV1 ovarian 108% | OVCAR-3 ovarian 109% | HS 578T breast 109% | NCI/ADR-RES ovarian 109%

Source: PubChem BioAssay (NCI)
